In the library only some 4.5% were active in any assay of this set; here they are far more common.
HEK293 cAMP cs: counter-screen for TSHR agonists: cAMP increase in parental HEK293; hit rate 2.5% among 73,000; Potency, µM (titrated, usually from 57.1 µM), inactives show at the top dose activation, actives largely listed as activators; parental HEK293 CNG cAMP sensor, membrane potential fluorescence; also: % of control where 0% means no effect; nearly all actives have a fitted effect of over 55% in size
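Counterscreen for endogenous-receptor signalling: CNG-channel HEK 293 cells report cAMP rise by membrane depolarization. After 60 min dye equilibration with 100 uM RO 20-1724, compounds incubated 30 min before bottom-read fluorescence at 590 nm.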
TSHR ag: agonists of human thyroid stimulating hormone receptor | P16473 | hit rate 0.48% among 73,000 | AID 926 | Potency, µM (titrated, usually from 57.1 µM), for the others: at the highest dose activation, most hits filed as activators | HEK293-CNG-TSHR cells (CNG channel as cAMP sensor), membrane potential dye, cAMP; active = well fitted activation curve with a large enough effect in the main read-out, with a control signal flat, not every such curve was filed as active; inconclusive = small, poorly fitted or top-dose-only effect, or a change in a side signal; inactive = no such curve, though single readings can be large or run the other way; % of control where 0% means no effect;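 also: the control signal comes from parental cells without the receptor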
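HEK 293 cells stably expressing TSHR and a cAMP-gated CNG channel; parental CNG-only cells as counterscreen. Cells preloaded 60 min with membrane potential dye plus 100 uM RO 20-1724, then compound 30 min; fluorescence read at 590 nm.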
ERK AVP inh: blocks ERK signaling stimulated by vasopressin. AID 995. hit rate 0.99% among 72,000. HEK293-V1b, vasopressin-stimulated pERK AlphaScreen. Potency, µM (doses to about 57.5 µM), for the others: top-dose activity, negative = inhibition, actives largely listed as inhibitors; also: % is scaled to controls: 0 for no effect and ±100 for the full control effect; nearly all actives have a fitted effect of over 55% in size
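HEK293 cells stably expressing V1b receptor, preincubated 30 min at 37 °C with compound, then stimulated 5 min with 25 nM vasopressin. Phospho-ERK by AlphaScreen SureFire after 5 h RT; normalized to DMSO and vasopressin; AC50 by Hill fit.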
Caspase-7 inhib: blocks human caspase-7 allosterically or competitively | P55210 | recombinant caspase-7, Ac-DEVD-AFC fluorescence rate | Potency, µM (titrated, usually from 57.5 µM), without a hit: top-dose activity change, negative = inhibition, actives largely listed as inhibitors | hit rate 0.02% among 75,000; active = well fitted inhibition curve with a large enough effect in the main read-out, with a control signal flat, not every such curve was filed as active; inconclusive = small, poorly fitted or top-dose-only effect, or a change in a side signal; also: % of control where 0% means no effect
Target sequence (P55210 24-198 limits assumed): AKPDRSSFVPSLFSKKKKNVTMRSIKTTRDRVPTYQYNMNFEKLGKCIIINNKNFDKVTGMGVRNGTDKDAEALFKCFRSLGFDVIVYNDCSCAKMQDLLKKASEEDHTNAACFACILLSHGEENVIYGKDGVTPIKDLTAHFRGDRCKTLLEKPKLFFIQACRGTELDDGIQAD
Target sequence (P55210 207-303 limits assumed): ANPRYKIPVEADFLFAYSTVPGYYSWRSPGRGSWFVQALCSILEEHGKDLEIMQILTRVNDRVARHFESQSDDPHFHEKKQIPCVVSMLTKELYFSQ
GBA mod: human lysosomal glucosylceramidase modulation. P04062. purified enzyme, resorufin glucoside fluorescence (screen aimed at inhibitors), 20 min. hit rate 1.1% among 48,000. Potency, µM. AID 360; in the data active = potency below about 15 µM; inconclusive = mostly about 16 µM to 33 µM;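 also: the screen sought inhibitors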
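Compounds titrated against 0.2 nM normal enzyme, 30 uM resorufin beta-D-glucopyranoside substrate, citrate/phosphate buffer with taurocholate and tween-20, pH 5.9. Reaction ran 20 min at room temperature; fluorescence (Ex 548/Em 600) gave AC50.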
Caspase-1 inhib: allosteric or competitive inhibitors of human caspase-1 | P29466 | Caspase-1 enzyme, Ac-WEHD-AFC fluorogenic rate | Potency, µM (highest dose often 57.5 µM), inactives show at the highest dose activity change, negative = inhibition, usual class: inhibitors | hit rate 0.03% among 75,000 | AID 900;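 also: plate controls were vehicle for no effect and no substrate for full effect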
Target sequence (P29466 120-297 limits assumed): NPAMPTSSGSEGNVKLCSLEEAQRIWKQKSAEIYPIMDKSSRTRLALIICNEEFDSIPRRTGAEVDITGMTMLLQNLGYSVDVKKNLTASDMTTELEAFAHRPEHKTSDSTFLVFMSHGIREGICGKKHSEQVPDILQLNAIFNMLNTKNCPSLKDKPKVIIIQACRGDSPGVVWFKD
Target sequence (P29466 317-404 limits assumed): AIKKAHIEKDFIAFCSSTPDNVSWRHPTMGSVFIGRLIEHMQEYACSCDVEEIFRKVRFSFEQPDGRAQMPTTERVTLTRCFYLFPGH
The depositor's hits bear a star; i = inactive; u = inconclusive; x = no result given; [ ] = remark or other dose. Unless noted, calls follow the shape of the dose curve; as a rule, active = well fitted curve in the direction sought with a large enough effect; inconclusive = small, poorly fitted or top-dose-only effect, or another doubt; inactive = no such curve, though single readings can be large; an effect the other way counts as inactive or inconclusive. Potency is read from the fitted curve at half-maximal effect.

SMILES | HEK293 cAMP cs | TSHR ag | ERK AVP inh | Caspase-7 inhib | GBA mod | Caspase-1 inhib
C[C@@H]1O[C@@H](OC[C@@H]2O[C@@H](Oc3c(-c4ccc(O)c(O)c4)oc4cc(O)cc(O)c4c3=O)[C@H](O)[C@H](O)[C@@H]2O)[C@H](O)[C@H](O)[C@@H]1O | -0.2% | -2.3% | x | x | x | x
CCOc1ccc(-c2nc(C#N)c(N3CCN(Cc4ccccc4)CC3)o2)cc1 | 8.8% | 24.6% | 15.8µM* | -1.6% | x | 0.4%
Cc1ccc(Cl)cc1N1CCN(C(c2cccnc2)c2nnnn2C2CCCCC2)CC1 (stereo not given) | 25.6% | 3.1% | -6.7% | 1.0%[0.00368 µM] | x | -3.2%
Cc1nc(SCC(=O)NCc2ccco2)c2c3c(sc2n1)CCCC3 | 12.6µM* | u | -0.4% | -5.4% | >76.9 | -4.0%
Cn1nnc2cc(C(=O)NCc3ccc4c(c3)OCO4)ccc21 | 19.8% | 0.1% | 7.1% | 0.8% | >76.9 | 1.6%
COc1ccc(/C=N/n2c(SC)nnc2-c2ccccc2)cc1C | 25.1µM* | u | u | -3.9% | x | -4.3%
O=C(COC(=O)CCCc1c[nH]c2ccccc12)Nc1ccc2c(c1)OCO2 | 28.9% | 24.0% | 39.8µM* | -2.9% | >76.9 | -0.8%
O=S(=O)(NC1CC2CCC1C2)c1ccc2c(c1)OCCO2 (stereo not given) | -2.2% | 6.6% | 25.1µM* | -1.4% | >76.9 | 1.1%
Cn1c(Cn2nnc3ccccc32)nnc1SCC(=O)NCc1ccc2c(c1)OCO2 | 8.3% | -3.2% | 15.3% | 1.0% | >76.9 | -2.8%
Clc1c(CSc2nc3ccccc3o2)nc2sccn12 | 31.6µM* | u | -2.2% | -6.2% | >76.9 | -2.8%
Cc1ccc2c3c(c(SCC(=O)Nc4nonc4C)nc2c1)CCCC3 | 7.94µM* | u | -9.0% | -0.6% | >76.9 | 0.9%
Nc1nc2c(C(=O)NCc3cccs3)nnn2c2cccc(Cl)c12 | -11.0%[11.4 µM] | -3.9%[11.4 µM] | 6.5%[11.5 µM] | -2.5%[11.5 µM] | x | -2.0%[11.5 µM]
CCOc1ccccc1C(=O)Nc1nncs1 | 8.5% | 2.1%[11.4 µM] | 8.3% | -0.5% | >76.9 | 0.7%
Nc1nc(SCC(=O)N2CCCc3ccccc32)[nH]c(=O)c1-c1ccccc1 | 24.2% | x | -16.2% | -0.4% | >76.9 | -1.4%
CO[C@H]1COC(=O)[C@@H](Cc2ccccc2)NC(=O)[C@@H](C)COC(=O)CCC[C@@H]1C | -3.2%[11.4 µM] | -1.6%[11.4 µM] | 15.6%[11.5 µM] | 0.7%[11.5 µM] | x | -1.7%[11.5 µM]
Cc1cc2oc(=O)cc(CN3CCCCC3C)c2c(C)c1Cl (stereo not given) | 25.1µM* | u | 1.7% | -1.1% | >76.9 | -2.7%
CN(CC(=O)Nc1nc2ccccc2s1)S(=O)(=O)c1ccccc1 | 23.4% | 10.4% | u | -0.8% | >76.9 | -0.6%
CCc1ccc(-c2cn(-c3nc(C)cc(C)n3)c(=N)o2)cc1 | 25.1µM* | u | -6.8% | -3.5% | i | -2.2%
Nc1c(C(=O)OCC2CCCO2)c2nc3ccccc3nc2n1-c1ccc2c(c1)OCCO2 (stereo not given) | 4.2% | 1.7% | 20µM* | u | >76.9 | x
Cn1c(-c2ccc(F)cc2)cnc1NCc1ccccc1 | 12.0% | x | 25.1µM* | -1.3% | >76.9 | -2.6%
Cc1nc(N2CCc3ccccc3C2)[nH]c(=O)c1CCC(C)C | 1.7% | -1.8% | -18.4% | -1.0% | 5.28* | -3.5%
O=c1c(CCc2ccccc2)nc2cnc(Nc3ccccc3)nc2n1Cc1cccs1 | 1.26µM* | u | -15.3% | -3.4% | x | x
O=C(c1cnccn1)N1CCC2(CCCN(C(c3ccccc3)c3ccccc3)C2)CC1 | u | u | 39.8µM* | -3.4% | x | -2.7%
Nc1c(C(=O)NC2CC2)c2nc3ccccc3nc2n1-c1ccc2c(c1)OCO2 | -4.3% | -17.5% | u | -21.7% | >76.9 | u
CCOC(=O)c1ccc(N2C(=O)C3CC=CCC3C2=O)cc1 (stereo not given) | -8.8% | 8.6% | 4.0% | 0.5% | x | -0.1%
CCOc1ccc(CCNC(=O)Cn2c(-c3nonc3N)nc3ccccc32)cc1OCC | u | u | 3.1% | -1.6% | >76.9 | -3.1%
